Compound activity as filed in PubChem BioAssay.
hNpr1 antagonist: Natriuretic polypeptide receptor (hNpr1) antagonism - Primary qHTS; HEK293 hNpr1 GloSensor cGMP, ANP-stimulated luminescence; Potency, µM (doses to about 46.3 µM), without a hit: at the top dose activity change, negative = inhibition, actives largely listed as inhibitors; hit rate 1.6% among 76,000; calls by dose curve; further: nearly all actives have a fitted effect of over 60% in size
Target sequence (P16066 whole entry, looked up): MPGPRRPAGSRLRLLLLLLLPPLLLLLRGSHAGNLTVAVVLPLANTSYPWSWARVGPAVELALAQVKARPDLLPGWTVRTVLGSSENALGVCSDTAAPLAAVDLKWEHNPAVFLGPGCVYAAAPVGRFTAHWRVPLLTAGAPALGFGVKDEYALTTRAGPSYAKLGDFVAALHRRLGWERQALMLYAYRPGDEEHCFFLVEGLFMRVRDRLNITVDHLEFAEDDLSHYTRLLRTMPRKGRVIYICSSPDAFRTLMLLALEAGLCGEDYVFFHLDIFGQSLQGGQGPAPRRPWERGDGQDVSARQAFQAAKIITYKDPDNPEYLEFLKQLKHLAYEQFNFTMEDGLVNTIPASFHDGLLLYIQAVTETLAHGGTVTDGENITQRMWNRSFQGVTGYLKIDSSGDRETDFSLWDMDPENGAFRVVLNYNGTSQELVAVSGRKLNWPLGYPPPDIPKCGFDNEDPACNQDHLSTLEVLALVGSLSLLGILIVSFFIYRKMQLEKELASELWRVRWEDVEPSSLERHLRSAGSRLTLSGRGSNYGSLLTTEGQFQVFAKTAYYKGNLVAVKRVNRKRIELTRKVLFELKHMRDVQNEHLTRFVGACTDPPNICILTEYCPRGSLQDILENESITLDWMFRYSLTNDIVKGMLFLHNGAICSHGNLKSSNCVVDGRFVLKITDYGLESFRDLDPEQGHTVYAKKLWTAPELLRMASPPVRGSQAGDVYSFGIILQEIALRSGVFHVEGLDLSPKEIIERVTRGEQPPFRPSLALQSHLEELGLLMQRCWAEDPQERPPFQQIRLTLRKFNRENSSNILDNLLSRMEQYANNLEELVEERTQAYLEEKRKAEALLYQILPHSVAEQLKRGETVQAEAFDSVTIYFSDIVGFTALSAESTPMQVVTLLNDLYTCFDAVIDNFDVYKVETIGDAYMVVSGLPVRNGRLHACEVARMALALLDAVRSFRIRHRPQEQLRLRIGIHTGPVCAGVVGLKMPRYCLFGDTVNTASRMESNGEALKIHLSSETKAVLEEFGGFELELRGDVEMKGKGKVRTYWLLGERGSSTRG
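HEK293 cells stably expressing human Npr1 and cGMP GloSensor pGS-40F, loaded 2 h with 2% GloSensor reagent, given compound 30 min at room temperature. Luminescence read before and 20 min after 0.1 nM hNppA.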
FLuc inh: Firefly luciferase inhibition profiling of diverse chemical library using quantitative high-throughput screening; Luciferin 4-monooxygenase (Photinus pyralis), P08659; purified P. pyralis luciferase, luminescence, biochemical; Potency, µM (titrated, usually from 115 µM), actives largely listed as inhibitors; hit rate 2.5% among 76,000; further: nearly all actives have a fitted effect of over 65% in size
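Cell-free enzyme assay, 10nM P. pyralis luciferase, luciferin and ATP each at 10uM. Inhibition profiled over a 6-point titration, read as luminescence.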
HEK293 tox: Cytotoxic Profiling in HEK 293 Cell Line of Diverse Libraries Using Quantitative High-Throughput Screening. hit rate 6.6% among 94,000. Potency, µM (highest dose often 115 µM), inactives show at the highest dose activity change, negative = cytotoxicity, usual class: inhibitors. HEK 293 viability, ATP luminescence (CellTiter-Glo), 48-72 h; further: nearly all actives have a fitted effect of over 60% in size
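HEK 293 cells at 250 cells/well were exposed to compounds by pintool transfer for 48 or 72 hr at 37 degree Celsius, 5% CO2. Viability was read as ATP-coupled luminescence with CellTiter-Glo after 10 min at room temperature.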
NIH3T3 tox: Cytotoxic Profiling in NIH 3T3 Cell Line of Diverse Libraries Using Quantitative High-Throughput Screening | NIH 3T3 viability, CellTiter-Glo ATP luminescence, 48-72 h | Potency, µM (highest dose often 96.7 µM), for inactives: at the highest dose activity change, negative = cytotoxicity, usual class: inhibitors | hit rate 4.3% among 94,000; further: nearly all actives have a fitted effect of over 55% in size
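Cytotoxicity was measured by CellTiter-Glo ATP luminescence after 48 or 72 h compound exposure at 37 °C. Mouse NIH 3T3 fibroblasts were seeded at 400 cells/well and dosed by 23 nL pin transfer.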
Starred values were filed as active, the others as inactive; i = inactive; ? = inconclusive; / = not tested or not shown; [ ] = remark or other dose. In the library only some 11% were active in any assay of this set; here they are far more common. Unless noted, the call rests on the fitted dose curve; in most records, active means well fitted curve in the direction sought with a large enough effect; inconclusive means small, poorly fitted or top-dose-only effect, or another doubt; inactive means no such curve, though single readings can be large; an effect the other way counts as inactive or inconclusive. On the % scale 0 is the no-effect control and ±100 the full control effect; potency means the concentration at half of the fitted maximal effect.

SMILES	hNpr1 antagonist	FLuc inh	HEK293 tox	NIH3T3 tox
CN(Cc1cccc(N2CCN(S(=O)(=O)c3ccccc3C(F)(F)F)CC2)c1F)S(C)(=O)=O	/	/	35.5µM*	?
COCCn1ccc2c(C3=CCOCC3)nc(-c3ccc4cn[nH]c4c3)cc21	-1.5%[70.6 µM]	i	?	?
CN1C(=O)[C@@H]2C[C@@H](CN2Cc2ccccc2)Oc2ccccc21	-2.0%[70.6 µM]	i	3.4%[172 µM]	-7.1%[138 µM]
CO[C@H]1C(=O)N(C(C)C)[C@H]1C1CCN(C(=O)Cn2ccc(C)n2)CC1	0.5%	25.1µM*	0.1%	-1.4%
O=C(c1ccncc1)N1CCC2(CC1)NCCc1c2[nH]c2ccccc12	-0.3%	i	-19.7%	-25.2%
CNC(=O)c1cccc(-c2cnc3[nH]cc(CC(=O)NCc4cccs4)c3c2)c1	-14.2%[70.6 µM]	i	?	89.1µM*
COCC1CN(C2CCC2)CC12CCN(C(=O)NCc1ccc(F)cc1)CC2 (stereo not drawn)	-23.1%	i	?	?
COc1ccc(-c2ccc3ncc(Nc4cccc(C(F)(F)F)c4)n3n2)cn1	-29.8%[70.6 µM]	i	44.7µM*	?
O=C(CCc1ccccc1)N1CCOCC12CCN(Cc1ccccc1)CC2	-11.1%[70.6 µM]	i	?	35.5µM*
Cc1cccc(-c2nc3cc(C(=O)NCCN4CCOCC4)ccc3o2)n1	/	/	-5.7%[172 µM]	-17.9%[138 µM]
COc1ccc(CNC[C@H]2O[C@H](Cc3cc(-c4ccccc4)on3)CC[C@@H]2O)cc1	-18.7%[70.6 µM]	i	89.1µM*	39.8µM*
CC(C)C(=O)N1CCCC1Cc1noc(Cc2ccccc2)n1 (stereo not drawn)	/	/	-7.4%	-20.7%
O=C(CN1C(=O)NC(c2ccc(Cl)cc2)C2=C1COC2=O)Nc1cccc(Br)c1 (stereo not drawn)	?	?	20µM*	?
COc1cccc(-c2cc3c(=O)n(CCNC(=O)c4cccnc4)ccn3n2)c1	-18.4%	?	2.9%	-4.0%
CCOC(=O)c1cccc(NC(=O)c2c(C)oc3ccn(Cc4ccc(F)cc4)c(=O)c23)c1	-5.0%	i	39.8µM*	?
CCC(=O)N1Cc2ccccc2CC2(CCN(Cc3ccccc3)C2)C1 (stereo not drawn)	/	/	?	-18.2%
CC1=C[C@@H](CN2CCN(c3cnccn3)CC2)[C@H](C(C)C)C[C@H]1Cc1nnc(-c2ccccc2)o1	-30.2%	i	25.1µM*	?
COc1ccccc1-c1cccc(CN2CCCC(C(=O)NCc3ccc(C(F)(F)F)cc3)C2)c1 (stereo not drawn)	/	/	17.8µM*	22.4µM*
O=C(c1cn(Cc2ccccc2F)nn1)N1CCC(O)(c2cccc(C(F)(F)F)c2)CC1	-11.4%	i	?	?
O=C(NC1CCCN(c2cc(-c3ccccc3)[nH]n2)C1)c1ccc2cc[nH]c2c1 (stereo not drawn)	?	14.1µM*	?	?
O=[S+]([O-])(c1ccc(Br)cc1)c1nnn2c1nc(NCc1ccc(F)cc1)c1ccccc12	/	/	i	i
COc1ccc(C(=O)Nc2nc3c(s2)C[C@@H]2[C@](C)(CO)[C@H](O)CC[C@@]2(C)[C@@H]3CC(=O)NCc2ccccc2)cc1	-19.9%	i	-16.3%	?
CCOc1cc(-c2noc(-c3nnn4c3COC(c3ccc(F)cc3)C4)n2)ccc1OC (stereo not drawn)	-8.9%	i	4.1%	-0.3%
O=C(NCc1cccs1)C1CN(C2CCCCC2)C(=O)N1 (stereo not drawn)	/	/	3.4%[172 µM]	-9.6%[138 µM]
CN(C)Cc1nnc(C2CC(NC(=O)c3ccc4scnc4c3)C2)n1C (stereo not drawn)	-5.6%	i	-21.9%	-1.6%
SMILES	hNpr1 antagonist	FLuc inh	HEK293 tox	NIH3T3 tox
COc1ccc2[nH]cc(CCNC(=O)C3Cn4cccc4C(=O)N3Cc3cccnc3)c2c1 (stereo not drawn)	-1.3%	i	89.1µM*	?
COc1ccccc1-c1cccc(CN2CCCC(C(=O)NCc3cccc(Cl)c3)C2)c1 (stereo not drawn)	/	/	14.1µM*	31.6µM*
CC(C)NC[C@H]1O[C@H](Cc2cc(CN(C)Cc3ccccc3)on2)CC[C@@H]1O	3.2%[70.6 µM]	i	-15.4%[172 µM]	0.2%[174 µM]
COc1cccc(CN2C[C@@H](CO)[C@H](c3ccncc3)C2)c1OC	3.2%	i	89.1µM*	-19.4%
COc1ccccc1CN1Cc2cc(NS(=O)(=O)c3ccc(C)c(F)c3)ccc2OC(C)C1=O (stereo not drawn)	-14.0%	i	?	?
Cc1nn(-c2ccccc2)c(C)c1[C@@H]1C=C[C@@H](NC(=O)c2ccc(N(C)C)cc2)C1	?	?	70.8µM*	?
Cc1nc(-c2ccc(F)cc2)n(CC(=O)Nc2ccc(F)c(Cl)c2)c(=O)c1CCO	-23.6%	i	35.5µM*	?
CC(C)(C)CC(=O)N1CC[C@H]2NC(=O)N(c3ccc(Oc4ccccc4)cc3)C(=O)[C@H]21	2.3%[70.6 µM]	i	4.4%[172 µM]	1.1%[174 µM]
CCOCCNC(=O)C1CCCN1Cc1cccc(-c2ccc(C)c(Cl)c2)c1 (stereo not drawn)	/	/	?	14.1µM*
Cc1ccc(C)c(NC(=O)C2CCN(C(=O)c3ncn4c3COC(c3ccc(F)cc3)C4)CC2)c1 (stereo not drawn)	-17.1%	28.2µM*	-13.6%	-18.8%
C=CCNC(=O)N[C@H]1CCN2C(=O)c3cc(-c4cc(Cl)ccc4OC)ccc3NC(=O)[C@@H]2C1	-4.0%	i	-21.0%	?
CN(Cc1cc(C2CC2)n[nH]1)c1nccc(-c2cccnc2)n1	-2.9%	?	?	?
O=c1c2nc(-c3ccccc3)ccc2ncn1-c1ccccc1	-2.2%[70.6 µM]	i	?	?
COCC(=O)NC[C@H]1CCN(Cc2ccc(F)c(OC)c2)C[C@H]1N(C)C	-0.1%	i	-4.3%	-12.9%
Cc1ccc([S+](=O)([O-])N2CCCC(C(=O)N3CCC(N4Cc5cccn5C4=O)CC3)C2)cc1 (stereo not drawn)	/	/	44.7µM*	?
CCOC(=O)C1CCN(Cc2ccccc2OCC(O)CN(C)C2CCCCC2)CC1 (stereo not drawn)	-4.2%	i	?	?
O=C(NC1CCN(c2ccc3nnc(-c4ccccc4)n3n2)CC1)c1ccccc1	/	/	?	-5.3%
N#Cc1cccnc1N1CCCC(CO)(CCCc2ccccc2)C1 (stereo not drawn)	-3.0%	i	?	?
O=C(NCCc1ccccc1)N1CCCCC1c1nc(CCOCC2CC2)no1 (stereo not drawn)	1.9%	i	-9.2%	-4.1%
CCC1Oc2ccc(NC(=O)c3ccccc3F)cc2CN(CCc2ccc(OC)c(OC)c2)C1=O (stereo not drawn)	-1.4%	i	?	39.8µM*
COc1ccc(N2CCN(c3nc(C(=O)NCc4ccco4)cs3)CC2)cc1	-24.7%	i	?	?
